Consider four compounds from PubChem BioAssay (EPA / NIEHS).

Structures are written as SMILES. Active and inactive are the calls of the source. Rule for the calls: active = hit-call score of the fitted dose curve at least 0.9, where 1 is the maximum; inactive = score below 0.9.

Experiment [1] is described as follows: ATG_GLI_CIS: Attagene CIS-FACTORIAL HepG2 Assay for human Zinc Finger Protein GLI1 (AID 2282945). The conditions noted are these: HepG2, Attagene cis-factorial reporter mRNA, GLI element; actives raise or lower the signal. The method in brief:
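Bidirectional curve fits relative to DMSO, using reporter mRNA levels from RT-PCR plus capillary electrophoresis. Cells were HepG2 transiently carrying cis-regulated reporter constructs, harvested 24 h after dosing.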

Experiment [2] concerns the target Bile acid receptor (Homo sapiens) (UniProt Q96RI1). Nature of the experiment: ATG_IR1_CIS: Attagene CIS-FACTORIAL HepG2 Assay for human Nuclear Receptor Subfamily 1 Group H Member 4 (NR1H4), IR1 submotif (AID 2282946). As to conditions: IR1 reporter transcription, actives raise or lower the signal. The method in brief: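 HepG2 cells transiently transfected with multiplexed cis-element reporter units read endogenous transcription factor activity. After 24 h compound exposure, reporter mRNA was quantified by RT-PCR, fluorescent labelling, HpaI digestion and capillary electrophoresis; bidirectional fitting versus DMSO baseline.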

Experiment [3] can be described thus: ATG_GRE_CIS: Attagene CIS-FACTORIAL HepG2 Assay for human Glucocorticoid Response Elements (GRE) (AID 2282947). As to conditions: HepG2 GRE cis-reporter, Attagene multiplex mRNA; actives raise or lower the signal. In a few lines: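 Multiplexed cis-reporter mRNA induction, HepG2, 24 h post-dose. RT-PCR, FAM-labelled, HpaI-digested amplicons by CE. Bidirectional fit vs DMSO.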

The nature of experiment [4]: ATG_ISRE_CIS: Attagene CIS-FACTORIAL HepG2 Assay for human Interferon Regulatory Factor 1 (IRF1) binding to an Interferon-Stimulated Response Element (ISRE) (AID 2282948). As to conditions: HepG2 ISRE cis-reporter (Attagene), mRNA transcription readout; actives raise or lower the signal. In a few lines:
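Signal reflects induction or loss of ISRE-linked reporter mRNA in transiently transfected HepG2 cells after a 24 h treatment, detected by fluorescent RT-PCR fragments on capillary electrophoresis and normalised to DMSO.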

Experiment [5] in a line: ATG_M_32_CIS: Attagene CIS-FACTORIAL HepG2 Assay for M32 Transcription Factor (Internal Marker) (AID 2282949).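 Note: background control marker of the multiplexed CIS panel rather than a real target.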 As to conditions: HepG2 Attagene cis-factorial M32 reporter, mRNA; actives raise or lower the signal. The method in brief: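 Transient MRTU transfection of HepG2; 24 h compound treatment; TriZol RNA, oligo(dT) RT, reporter PCR, 6-FAM primer extension, HpaI cut, CE. Gain/loss of signal vs DMSO.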

Experiment [6] in a line: ATG_M_06_CIS: Attagene CIS-FACTORIAL HepG2 Assay for M06 Transcription Factor (Internal Marker) (AID 2282950). As to conditions: HepG2 Attagene CIS-FACTORIAL M06 internal marker reporter; actives raise or lower the signal. The method in brief: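 Cells (HepG2, transiently carrying cis-driven reporter units) receive chemical for 24 h before RNA isolation. Reporter cDNA is PCR-amplified, FAM-labelled by primer extension, HpaI-digested and sized on a capillary analyser.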

Experiment [7] deals with Hepatocyte nuclear factor 6 (Homo sapiens) (UniProt Q9UBC0). Nature of the experiment: ATG_HNF6_CIS: Attagene CIS-FACTORIAL HepG2 Assay for human Hepatocyte Nuclear Factor 6 (HNF6) (AID 2282952). As to conditions: HepG2 Attagene cis-factorial HNF6 reporter transcription; actives raise or lower the signal. In a few lines: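 Readout: fluorescent reporter-transcript fragments resolved by capillary electrophoresis after RT-PCR, reflecting endogenous factor activity in transfected HepG2. Exposure 24 h. Gain or loss of signal fitted bidirectionally against DMSO.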
Sequence of Hepatocyte nuclear factor 6 (Homo sapiens) (Q9UBC0 whole entry, looked up, the tested form may be a part): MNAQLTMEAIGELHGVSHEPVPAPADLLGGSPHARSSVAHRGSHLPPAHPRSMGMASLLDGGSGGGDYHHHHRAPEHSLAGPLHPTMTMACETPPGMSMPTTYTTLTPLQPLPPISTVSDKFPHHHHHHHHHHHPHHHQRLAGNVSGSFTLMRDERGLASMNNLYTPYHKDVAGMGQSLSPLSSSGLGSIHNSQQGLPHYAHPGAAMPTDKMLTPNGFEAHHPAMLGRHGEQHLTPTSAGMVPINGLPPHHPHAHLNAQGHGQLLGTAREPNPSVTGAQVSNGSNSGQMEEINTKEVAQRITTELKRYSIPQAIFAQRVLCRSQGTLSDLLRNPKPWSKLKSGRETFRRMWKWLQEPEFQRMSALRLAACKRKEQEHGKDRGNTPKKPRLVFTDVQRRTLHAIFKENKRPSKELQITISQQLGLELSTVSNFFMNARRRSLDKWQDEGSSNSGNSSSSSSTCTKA

Experiment [8] deals with Heat shock factor protein 1 (Homo sapiens) (UniProt Q00613). Nature of the experiment: ATG_HSE_CIS: Attagene CIS-FACTORIAL HepG2 Assay for human Heat Shock Transcription Factor 1 (HSE) (AID 2282953). As to conditions: HepG2 HSE cis-reporter, Attagene RNA transcription; actives raise or lower the signal. The method in brief: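 Liver-derived HepG2 cells carry transiently introduced multiple reporter units governed by cis promoters. Reporter RNA measured 24 h post-dose through reverse transcription, PCR amplification, fluorescent labelling and capillary electrophoresis, normalised to DMSO.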
Sequence of Heat shock factor protein 1 (Homo sapiens) (Q00613 whole entry, looked up): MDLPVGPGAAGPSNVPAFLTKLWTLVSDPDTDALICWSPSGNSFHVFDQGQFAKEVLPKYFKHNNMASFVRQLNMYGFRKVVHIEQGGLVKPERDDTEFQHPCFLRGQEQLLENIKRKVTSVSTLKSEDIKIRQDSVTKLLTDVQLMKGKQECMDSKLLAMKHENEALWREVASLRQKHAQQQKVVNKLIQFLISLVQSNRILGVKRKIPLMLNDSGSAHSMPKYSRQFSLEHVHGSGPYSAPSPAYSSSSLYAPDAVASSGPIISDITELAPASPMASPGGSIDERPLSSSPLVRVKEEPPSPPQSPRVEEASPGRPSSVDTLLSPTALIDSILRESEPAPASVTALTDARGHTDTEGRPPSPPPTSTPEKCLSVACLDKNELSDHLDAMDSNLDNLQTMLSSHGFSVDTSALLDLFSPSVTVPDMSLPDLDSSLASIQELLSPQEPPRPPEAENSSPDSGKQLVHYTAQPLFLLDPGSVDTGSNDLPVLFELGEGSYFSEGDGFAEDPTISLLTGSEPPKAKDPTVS

A short description of experiment [9]: ATG_MRE_CIS: Attagene CIS-FACTORIAL HepG2 Assay for human Metal Responsive Element (MRE) (AID 2282954). As to conditions: HepG2 MRE cis-reporter transcription, Attagene multiplex; actives raise or lower the signal. The method in brief: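 Multiplexed cis-reporter assay in human HepG2 liver cells, 24 h incubation with test chemical. Reporter transcripts measured by RT-PCR and capillary electrophoresis; values from bidirectional curve fitting versus DMSO.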

For experiment [10], the target named is Paired box protein Pax-6 (Homo sapiens) (UniProt P26367). Put plainly: ATG_Pax6_CIS: Attagene CIS-FACTORIAL HepG2 Assay for human Paired Box 6 (PAX6) (AID 2282956). As to conditions: HepG2 CIS-FACTORIAL PAX6 reporter transcription, RNA readout; actives raise or lower the signal. In a few lines:
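Values derive from bidirectional curve fitting of reporter mRNA signal relative to DMSO. HepG2 cells bearing transfected cis-regulated MRTUs were exposed for 24 h; transcripts were read by RT-PCR and capillary electrophoresis.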

A short description of experiment [11]: ATG_PXRE_CIS: Attagene CIS-FACTORIAL HepG2 Assay for human Pregnane X Receptor Element (PXRE) (AID 2282957). As to conditions: HepG2 Attagene CIS-FACTORIAL PXRE reporter, mRNA; actives raise or lower the signal. In a few lines: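 Read-out: fluorescence of reporter-specific RT-PCR products resolved by capillary electrophoresis, fitted bidirectionally relative to DMSO. Human HepG2 liver cells carried transfected cis-promoter reporter units and were exposed to chemicals for 24 h.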

The nature of experiment [12]: ATG_PPRE_CIS: Attagene CIS-FACTORIAL HepG2 Assay for human Peroxisome Proliferator-activated Response Element (PPRE) (AID 2282958). As to conditions: HepG2 PPRE cis-element reporter, Attagene transcription factor profiling; actives raise or lower the signal. In a few lines: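 HepG2 cells transiently transfected with multiplexed cis-element reporter units measure endogenous transcription factor activity. After 24 h compound exposure, reporter mRNA is quantified by RT-PCR, 6-FAM labeling, HpaI digestion and capillary electrophoresis; bidirectional fits are made against DMSO baseline.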

The nature of experiment [13]: ATG_RORE_CIS: Attagene CIS-FACTORIAL HepG2 Assay for human RAR-related Orphan Receptor Element (RORE) (AID 2282959). The conditions noted are these: HepG2 Attagene cis-factorial RORE reporter, mRNA; actives raise or lower the signal. The method in brief:
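HepG2 cells transiently transfected with multiple cis-element reporter transcription units, exposed to chemical for 24 h. Reporter mRNA quantified by RT-PCR, 6-FAM primer-extension labeling, HpaI digestion and capillary electrophoresis; bidirectional fit versus DMSO baseline.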

Experiment [14] in a line: ATG_Sox_CIS: Attagene CIS-FACTORIAL HepG2 Assay for human SRY-box transcription factor (SOX) (AID 2282960). The conditions noted are these: HepG2 Attagene cis-factorial SOX reporter, mRNA; actives raise or lower the signal. The method in brief:
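HepG2 cells transiently transfected with cis-element-driven multiple reporter transcription units, dosed 24 h; reporter mRNA measured by RT-PCR, FAM labelling, HpaI digestion and capillary electrophoresis. Bidirectional fit versus DMSO baseline.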

The target of experiment [15] is Transcription factor Sp1 (Homo sapiens) (UniProt P08047). Put plainly: ATG_Sp1_CIS: Attagene CIS-FACTORIAL HepG2 Assay for human Specificity Protein 1 (Sp1) (AID 2282961). The conditions noted are these: HepG2 Sp1 cis-reporter transcription, actives raise or lower the signal. The method in brief:
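HepG2 cells transiently transfected with multiple reporter transcription units driven by cis-regulatory elements; Sp1-responsive reporter mRNA measured 24 h after dosing by RT-PCR and capillary electrophoresis fluorescence, fitted bidirectionally against DMSO baseline.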

Experiment [16] has as its target Signal transducer and activator of transcription 3 (Homo sapiens) (UniProt P40763). Nature of the experiment: ATG_STAT3_CIS: Attagene CIS-FACTORIAL HepG2 Assay for human Signal Transducer and Activator of Transcription 3 (STAT3) (AID 2282963). The conditions noted are these: HepG2, Attagene cis-factorial STAT3 reporter transcription; actives raise or lower the signal. In a few lines: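 Cis-factorial format: endogenous transcription factors in HepG2 drive transfected reporter units. After 24 h treatment, reporter RNA was reverse-transcribed, amplified, FAM-labelled and HpaI-digested before CE analysis; activity scored in both directions against DMSO.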

Experiment [17] in a line: ATG_TA_CIS: Attagene CIS-FACTORIAL HepG2 Assay for human TA Basal Promoter (AID 2282964). As to conditions: HepG2 Attagene CIS-factorial TA basal promoter reporter; actives raise or lower the signal. In a few lines: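 Background internal-marker endpoint from a 52-component HepG2 cis-reporter panel. Cells treated 24 h; reporter transcripts quantified via RT-PCR and CE fluorescence against DMSO baseline.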

The target of experiment [18] is Hypoxia-inducible factor 1-alpha (Homo sapiens) (UniProt Q16665). Put plainly: ATG_HIF1a_CIS: Attagene CIS-FACTORIAL HepG2 Assay for human Hypoxia Inducible Factor 1 (HIF1A) (AID 2282951). As to conditions: HepG2 Attagene cis-factorial HIF1a reporter transcription; actives raise or lower the signal. In a few lines:
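HepG2 cells transiently transfected with multiplexed cis-promoter reporter units; reporter mRNA read 24 h after dosing by RT-PCR, 6-FAM primer-extension labelling, HpaI digestion and capillary electrophoresis. Bidirectional fit versus DMSO baseline.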

Experiment [19] can be described thus: ATG_PBREM_CIS: Attagene CIS-FACTORIAL HepG2 Assay for human Phenobarbital-responsive Enhancer Module (PBREM) (AID 2282955). The conditions noted are these: HepG2 PBREM cis-reporter, Attagene multiplexed transcription; actives raise or lower the signal. In a few lines:
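HepG2 cells transiently transfected with multiple cis-regulated reporter transcription units; endogenous factor activity at the PBREM element measured as reporter mRNA 24 h after dosing, via RT-PCR and capillary electrophoresis of fluorescent fragments; bidirectional fitting versus DMSO.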

Experiment [20] can be described thus: ATG_SREBP_CIS: Attagene CIS-FACTORIAL HepG2 Assay for human Sterol Regulatory Element Binding (SREBP) (AID 2282962). The conditions noted are these: HepG2 Attagene cis-factorial SREBP reporter, mRNA; actives raise or lower the signal. The method in brief: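 Values derive from bidirectional curve fitting with DMSO as baseline. The underlying measurement is reporter mRNA from cis-element-regulated units in transiently transfected HepG2, quantified by RT-PCR and capillary electrophoresis after 24 h exposure.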

Sequence of Signal transducer and activator of transcription 3 (Homo sapiens) (P40763 whole entry, looked up): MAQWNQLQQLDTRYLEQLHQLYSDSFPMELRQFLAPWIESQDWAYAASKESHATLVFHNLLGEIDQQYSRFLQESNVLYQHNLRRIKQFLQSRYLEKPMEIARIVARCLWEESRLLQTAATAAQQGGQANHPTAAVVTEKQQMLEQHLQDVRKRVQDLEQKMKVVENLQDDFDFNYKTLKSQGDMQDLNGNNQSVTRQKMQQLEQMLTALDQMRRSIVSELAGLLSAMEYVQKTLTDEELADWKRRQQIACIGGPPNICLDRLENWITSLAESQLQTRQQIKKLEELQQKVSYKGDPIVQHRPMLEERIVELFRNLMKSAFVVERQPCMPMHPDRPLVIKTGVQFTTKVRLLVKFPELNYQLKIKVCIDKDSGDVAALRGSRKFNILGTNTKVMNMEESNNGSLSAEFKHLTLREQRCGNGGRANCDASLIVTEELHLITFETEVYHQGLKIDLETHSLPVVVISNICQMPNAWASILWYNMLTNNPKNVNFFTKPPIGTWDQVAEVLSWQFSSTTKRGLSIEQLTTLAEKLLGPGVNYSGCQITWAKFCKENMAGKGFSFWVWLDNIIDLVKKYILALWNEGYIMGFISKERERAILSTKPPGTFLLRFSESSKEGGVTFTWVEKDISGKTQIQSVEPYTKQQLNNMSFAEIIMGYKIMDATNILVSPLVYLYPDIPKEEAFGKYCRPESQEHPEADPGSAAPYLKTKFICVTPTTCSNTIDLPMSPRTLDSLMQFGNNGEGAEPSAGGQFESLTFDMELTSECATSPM
Sequence of Bile acid receptor (Homo sapiens) (Q96RI1 whole entry, looked up): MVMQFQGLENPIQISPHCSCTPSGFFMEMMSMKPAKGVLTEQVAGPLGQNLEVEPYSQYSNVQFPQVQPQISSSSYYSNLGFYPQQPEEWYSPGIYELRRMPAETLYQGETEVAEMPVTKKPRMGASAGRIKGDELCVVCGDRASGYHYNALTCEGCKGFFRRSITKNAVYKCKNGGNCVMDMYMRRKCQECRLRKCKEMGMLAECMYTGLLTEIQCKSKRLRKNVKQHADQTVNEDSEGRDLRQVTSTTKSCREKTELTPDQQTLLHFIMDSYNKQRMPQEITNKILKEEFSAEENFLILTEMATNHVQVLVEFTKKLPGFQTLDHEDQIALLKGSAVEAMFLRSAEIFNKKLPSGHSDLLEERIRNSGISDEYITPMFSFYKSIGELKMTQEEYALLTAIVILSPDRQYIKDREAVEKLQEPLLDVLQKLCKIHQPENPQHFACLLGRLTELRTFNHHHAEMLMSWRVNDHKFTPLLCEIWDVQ
Sequence of Transcription factor Sp1 (Homo sapiens) (P08047 whole entry, looked up): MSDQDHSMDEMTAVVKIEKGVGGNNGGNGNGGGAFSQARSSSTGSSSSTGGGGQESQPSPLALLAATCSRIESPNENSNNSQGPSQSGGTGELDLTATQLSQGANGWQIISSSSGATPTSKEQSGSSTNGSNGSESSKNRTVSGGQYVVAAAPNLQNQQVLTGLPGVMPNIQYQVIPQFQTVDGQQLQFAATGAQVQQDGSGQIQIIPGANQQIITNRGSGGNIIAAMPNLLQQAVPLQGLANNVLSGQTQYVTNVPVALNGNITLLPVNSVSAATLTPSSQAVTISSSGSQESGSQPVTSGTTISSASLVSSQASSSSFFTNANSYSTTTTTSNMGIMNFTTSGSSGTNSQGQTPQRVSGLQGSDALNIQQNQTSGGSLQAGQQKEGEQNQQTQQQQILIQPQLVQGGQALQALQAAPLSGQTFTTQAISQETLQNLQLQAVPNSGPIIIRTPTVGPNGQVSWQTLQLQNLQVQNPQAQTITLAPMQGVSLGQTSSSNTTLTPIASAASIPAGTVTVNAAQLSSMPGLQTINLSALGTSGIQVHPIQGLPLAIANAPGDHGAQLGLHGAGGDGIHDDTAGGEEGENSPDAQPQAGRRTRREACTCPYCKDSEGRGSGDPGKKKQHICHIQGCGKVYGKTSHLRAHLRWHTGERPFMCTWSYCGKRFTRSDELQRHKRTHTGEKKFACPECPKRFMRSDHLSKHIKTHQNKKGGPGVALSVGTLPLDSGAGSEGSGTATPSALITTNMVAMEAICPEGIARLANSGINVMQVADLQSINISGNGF
Sequence of Paired box protein Pax-6 (Homo sapiens) (P26367 whole entry, looked up): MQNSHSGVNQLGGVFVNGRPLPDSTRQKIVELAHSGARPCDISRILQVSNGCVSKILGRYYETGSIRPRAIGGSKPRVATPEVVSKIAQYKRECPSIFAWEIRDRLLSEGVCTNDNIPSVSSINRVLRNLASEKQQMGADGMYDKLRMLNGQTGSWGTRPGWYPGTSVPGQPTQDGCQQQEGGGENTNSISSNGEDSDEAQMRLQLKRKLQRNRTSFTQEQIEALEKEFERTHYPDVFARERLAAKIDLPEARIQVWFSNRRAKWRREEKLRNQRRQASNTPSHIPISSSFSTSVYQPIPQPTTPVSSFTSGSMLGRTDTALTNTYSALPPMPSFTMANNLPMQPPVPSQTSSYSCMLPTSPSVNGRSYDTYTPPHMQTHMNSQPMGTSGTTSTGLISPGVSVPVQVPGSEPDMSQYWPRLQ
Sequence of Hypoxia-inducible factor 1-alpha (Homo sapiens) (Q16665 whole entry, looked up): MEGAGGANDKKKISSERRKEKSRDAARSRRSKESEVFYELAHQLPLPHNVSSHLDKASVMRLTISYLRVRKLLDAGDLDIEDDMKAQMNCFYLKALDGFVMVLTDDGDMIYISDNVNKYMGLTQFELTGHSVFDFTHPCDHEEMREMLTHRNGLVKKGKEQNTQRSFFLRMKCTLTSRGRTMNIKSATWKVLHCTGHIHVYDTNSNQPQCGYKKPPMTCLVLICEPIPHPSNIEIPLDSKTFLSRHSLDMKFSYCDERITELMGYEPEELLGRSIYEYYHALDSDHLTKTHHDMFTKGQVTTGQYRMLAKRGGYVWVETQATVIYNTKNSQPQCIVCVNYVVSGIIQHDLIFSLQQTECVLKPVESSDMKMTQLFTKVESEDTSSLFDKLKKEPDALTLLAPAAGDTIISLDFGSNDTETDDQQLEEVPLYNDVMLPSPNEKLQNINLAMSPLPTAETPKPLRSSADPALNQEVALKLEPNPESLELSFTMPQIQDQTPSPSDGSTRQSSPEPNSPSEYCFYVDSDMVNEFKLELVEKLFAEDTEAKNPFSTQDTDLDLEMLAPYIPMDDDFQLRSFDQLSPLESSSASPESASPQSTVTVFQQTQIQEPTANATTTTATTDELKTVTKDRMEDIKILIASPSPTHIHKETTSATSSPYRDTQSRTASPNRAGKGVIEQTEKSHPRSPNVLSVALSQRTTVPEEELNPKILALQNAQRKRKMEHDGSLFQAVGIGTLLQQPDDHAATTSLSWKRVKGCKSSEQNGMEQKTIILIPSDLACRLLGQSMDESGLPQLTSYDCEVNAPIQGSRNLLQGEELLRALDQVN

For the compound `CCCCCC1CCC(=O)O1` (stereo not given), the compound was called inactive in [1], in experiment [2], in experiment [3], in experiment [4], in experiment [5] and in experiment [6]. Moreover, the compound was classed as inactive in [7], in experiment [8], in experiment [9], in [10], in [11] and in [12]. The compound was called inactive in experiment [13], in experiment [14], in experiment [15], in experiment [16] and in [17].

As usually defined, the AC50 is the concentration giving half of the maximal activity seen. `NC(=O)c1c(Cl)cccc1Cl`: the outcome in experiment [1], in [2], in experiment [4], in [5], in experiment [6] and in experiment [18] was inactive. Besides, the call in experiment [7], in experiment [8], in experiment [9], in [19], in experiment [10] and in experiment [12] was inactive. Also, the call in [13], in experiment [14], in [15], in experiment [20], in [16] and in experiment [17] was inactive. Moreover, in [11], the AC50 was 0.104 µM (active).

Turning to `OC[C@H]1O[C@@H](O[C@H]2[C@H](O)[C@@H](O)[C@H](O)O[C@@H]2CO)[C@H](O)[C@@H](O)[C@H]1O`, the call in [1], in [2], in experiment [3], in experiment [4], in experiment [5] and in experiment [6] was inactive. Besides, the compound was called inactive in [7], in experiment [8], in [9], in [10], in experiment [11] and in experiment [12]. The outcome in experiment [14], in experiment [20] and in [17] was inactive.

`NC(=O)c1cccnc1`: the compound was classed as inactive in [1], in [2], in experiment [3], in experiment [4], in experiment [5] and in experiment [6]. The compound was called inactive in experiment [18], in experiment [8], in experiment [9], in experiment [19], in experiment [10] and in experiment [12]. In addition, the outcome in experiment [13], in experiment [14], in experiment [15], in experiment [20], in [16] and in experiment [17] was inactive. Also, the half-maximal activity concentration (AC50) in experiment [11] was 32.3 µM (active).
